Bioassay records (PubChem BioAssay)
Artemis endo inh = blocks endonuclease activity of human Artemis. Q96SD1. recombinant Artemis, quenched FAM hairpin cleavage fluorescence. inhibition, % at 10 µM. hit rate 0.78% among 30,000. AID 686954;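 active means at 10 µM dose, at least 30% inhibition, measured as corrected fluorescence normalized to stimulator and neutral control wells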
Target sequence (Q96SD1 whole entry, looked up): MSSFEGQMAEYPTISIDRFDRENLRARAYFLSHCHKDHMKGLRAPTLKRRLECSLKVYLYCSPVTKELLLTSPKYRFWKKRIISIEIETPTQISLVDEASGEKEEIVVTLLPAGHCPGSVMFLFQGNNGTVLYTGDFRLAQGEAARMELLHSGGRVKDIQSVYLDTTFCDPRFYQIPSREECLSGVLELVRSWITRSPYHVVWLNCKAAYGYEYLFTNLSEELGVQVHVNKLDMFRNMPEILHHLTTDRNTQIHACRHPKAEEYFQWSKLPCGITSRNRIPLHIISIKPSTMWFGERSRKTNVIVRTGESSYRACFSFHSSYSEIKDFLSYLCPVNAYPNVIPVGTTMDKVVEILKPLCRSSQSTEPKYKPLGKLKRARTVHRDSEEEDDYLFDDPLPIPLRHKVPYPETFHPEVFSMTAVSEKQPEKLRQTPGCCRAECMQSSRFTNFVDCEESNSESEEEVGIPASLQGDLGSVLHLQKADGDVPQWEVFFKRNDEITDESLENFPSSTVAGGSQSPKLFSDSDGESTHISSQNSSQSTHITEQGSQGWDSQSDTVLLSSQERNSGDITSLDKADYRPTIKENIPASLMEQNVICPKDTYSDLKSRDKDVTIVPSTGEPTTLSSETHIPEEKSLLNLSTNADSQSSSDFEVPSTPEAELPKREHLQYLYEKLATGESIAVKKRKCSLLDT
Active calls of the source: *. Many of the other results were omitted from the sample, so hits are more common in it than they were.

SMILES	Artemis endo inh
CCN(CC)C(=O)c1sc(NC(=O)C(Sc2ccccc2)c2ccccc2)c(C(=O)OC(C)C)c1C (centres undefined)	6.8
CCOc1ccc(C(C)=O)cc1COc1ccc(-n2cnnn2)cc1	2.4
O=C(NCCN1CCOCC1)N1c2ccccc2Sc2ccccc21	0.3
CSc1nnc(-c2sc3cc(C(F)(F)F)cnc3c2-c2ccccc2)n1C	-0.8
COc1cccc(OCCOc2c(OC)cccc2OC)c1	-5.0
O=C(Nc1ccc(N2CCCC2)cc1)C(c1ccccc1)c1ccccc1	51.7*
COc1cc(C=O)ccc1OCCOCCOc1c(C)cc(Cl)cc1Cl	4.5
CCCCCCn1c(N2CCN(c3ccccc3)CC2)nc2c1c(=O)[nH]c(=O)n2C	11.0
CCOc1ccc(-n2ccnc2SCC(=O)NCc2ccc3c(c2)OCO3)cc1	-4.5
Cc1ccc(C2C(C#N)=C(N)Oc3n[nH]c(-c4cccs4)c32)cc1 (centres undefined)	0.7
O=c1cc(-c2ccccc2)nc2nc(COc3ccccc3)[nH]n12	5.2
Cc1nc(-c2ccccc2)sc1-c1nc(-c2ccncc2)ncc1S(=O)(=O)c1ccccc1	15.1
O=c1oc2c3c4c(cc2c2c1CCC2)OCCN4CCC3	18.0
COC(=O)c1sccc1-n1cccc1C(=O)C(=O)N1CC(C)OC(C)C1 (centres undefined)	-3.0
CCC(=O)N1CCN(c2ccc(NC(=S)NC(=O)c3cccc([N+](=O)[O-])c3)cc2)CC1	-3.0
O=C(Nc1cccc(C(F)(F)F)c1)c1ccc2nc(-c3ccco3)c(-c3ccco3)nc2c1	41.8*
COc1cccc(CNc2cc(CSc3ccc(Cl)cc3)nc(C)n2)c1	-4.3
CCOc1c(OC(C)=O)ccc(/C=C2\N=C(SCC)SC2=O)c1[N+](=O)[O-]	30.1*
Cc1ccc(C(=O)CCNc2ccc(Cl)cc2)o1	-6.8
COc1ccc(S(=O)(=O)Nc2ccc3c(c2)OCCO3)cc1Cl	-1.7
CC(=O)N(/N=C1\Sc2ccccc2C1=O)c1ccccc1C	31.9*
COc1ccc(NC(=O)c2cccs2)cc1	-5.4
O=C(CNC(=O)c1ccc(Oc2ccccc2)cc1)OC1CCCCC1=O (centres undefined)	3.4
O=C(Nc1ccc2nc(-c3ccco3)c(-c3ccco3)nc2c1)NC1CC1	49.5*
CNC(=S)NNC(=O)Cc1ccc(OC)c(OC)c1	-4.1
SMILES	Artemis endo inh
CCn1cc(/C=N/NS(=O)(=O)c2ccc(OC)cc2)c(C)n1	-4.7
CN1/C(=N\O)c2cccc3cccc1c23	37.9*
COc1ccc(Nc2nc(N3CCCC3)c3ccccc3n2)cc1	33.4*
Cc1cc(NS(=O)(=O)c2ccc(Nc3nc(-c4sc(N)nc4C)cs3)cc2)no1	59.1*
CCCc1cc2c(cc1NC(=O)c1ccc(Br)cc1)OCO2	4.3
COC(=O)c1c(C(=O)OC)c2cc(C(=O)c3ccccc3)ccn2c1Cl	4.0
C#CCSc1nnc(-c2cc3c(C(F)(F)F)nn(C)c3s2)n1C	20.3
CSc1nc2ccc(S(=O)(=O)NC3CCCCC3)cc2s1	1.4
c1ccc2c(c1)OCC(c1csc3ncnc(N4CCCC4)c13)O2 (centres undefined)	4.5
O=C(NNC(=O)c1cc(-c2ccc(Cl)cc2Cl)nc2ccccc12)Nc1ccccc1	5.8
COc1ccc(C(=O)/C=C/N(C)C)cc1OC	3.2
N=c1c(C(=O)NCc2ccc(F)cc2)cc2c(=O)n3ccccc3nc2n1Cc1ccco1	29.3
COc1ccc(C2NC(=O)NC(C)=C2C(C)=O)cc1 (centres undefined)	0.9
CCOc1ccc(-c2nnn(CC#N)n2)cc1OC	4.0
CCc1c(C)nc2ncnn2c1N1CCCC(C(=O)Nc2cc(F)ccc2C)C1 (centres undefined)	-11.0
CCCCCCCCC/C(=N\O)c1ccccn1	35.0*
CCOC(=O)CNC(=O)CSc1nc2nc(C)c(Br)cc2[nH]1	-3.8
COc1cccc(-n2c(SCC(=O)N3c4ccccc4CC3C)nnc2-c2ccco2)c1 (centres undefined)	17.2
CCCOC(=O)/C(=C\c1ccc([N+](=O)[O-])o1)NC(=O)c1ccccc1	4.7
CC1(C)CC(=O)C=C(OC(=O)c2ccc(Cl)cc2)C1	3.8
COc1ccc(OC)c(/C=N\NC(=O)CSc2nnc(CCCc3ccc(OC)c(C)c3)o2)c1	12.6
CN1c2ccsc2C(O)=C(C(=S)Nc2ccc(F)c(Cl)c2)S1(=O)=O	13.9
CC(=O)N(c1cccc(C)c1)C1SC(=O)N(c2ccccc2)C1=O (centres undefined)	36.8*
CSC1=N/C(=C\c2ccc(C)o2)C(=O)S1	7.5
C=CCc1cccc2cc(C(=O)OCC(=O)c3ccccc3)c(=O)oc12	9.3
CCCCC(=O)Nc1ccc(N2CCCC2)cc1	44.3*
Nc1nnc(COc2ccccc2)s1	-5.1
COc1ccc(S(=O)(=O)NCC(=O)N(CC(=O)NCC2CCCO2)c2c(C)cccc2C)cc1 (centres undefined)	7.1
